Assay outcomes as filed in PubChem.
Rv3671c inh – inhibits the M. tuberculosis serine protease Rv3671c | P9WHR9 | inhibition, % at 5.96 µM | 320,000 tested, 0.048% active | AID 2606; in the data active = inhibition above about 38%;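 also: extracellular domain of Rv3671c used as enzyme; 0% = enzyme with DMSO and 100% = no enzyme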
Target sequence (P9WHR9 whole entry, looked up, the tested form may be a part): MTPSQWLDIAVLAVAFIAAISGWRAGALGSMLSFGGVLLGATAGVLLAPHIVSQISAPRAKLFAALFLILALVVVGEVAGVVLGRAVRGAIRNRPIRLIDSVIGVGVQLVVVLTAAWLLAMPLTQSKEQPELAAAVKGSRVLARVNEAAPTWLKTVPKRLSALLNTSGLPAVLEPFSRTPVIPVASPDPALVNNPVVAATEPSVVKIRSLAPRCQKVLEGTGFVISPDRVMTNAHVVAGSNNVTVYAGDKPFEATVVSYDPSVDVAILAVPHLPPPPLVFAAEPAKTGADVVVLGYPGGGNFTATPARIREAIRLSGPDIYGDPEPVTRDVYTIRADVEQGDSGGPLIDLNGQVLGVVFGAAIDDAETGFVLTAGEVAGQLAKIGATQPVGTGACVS
Mtb bLac sens – beta-lactam sensitization of Mtb H37Rv | M. tuberculosis H37Rv growth with meropenem, percent inhibition | inhibition, % at 25 µM | 330,000 tested, 0.27% active; call rule not given here;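 also: growth measured after seven days incubation then overnight dye step; 0% = bacteria only wells and 100% = bacteria with antibiotic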
Mtb FBA inh – Mtb fructose-bisphosphate aldolase inhibition; P9WQA3; purified M. tuberculosis FBA, fluorescence read-out; inhibition, % at 1 µM; 360,000 tested, 2.3% active;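 also: 0% = vehicle and 100% = reference inhibitor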
RecA splice inh – inhibitors of M. tuberculosis RecA intein splicing. 290,000 tested, 0.75% active. cell-free RecA intein splicing, fluorescence. P9WHJ3. inhibition, % (test concentration not listed); in the data active = inhibition above about 30%;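 also: 0% = vehicle wells and 100% = reference inhibitor control wells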
GDH-TPI counter-1 – inhibits GDH-TPI coupling enzymes, artifact for Mtb FBA screen; AID 588335; 360,000 tested, 1.2% active; inhibition, % at 4.8 µM; GDH-TPI coupled enzyme counterscreen, NADH absorbance; in the data active = inhibition above about 30%;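 also: 0% = DMSO wells and 100% = wells lacking the enzyme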
Mtb UGM inh – Mtb UDP-galactopyranose mutase inhibition; P9WIQ1; purified UGM, fluorescence polarization probe displacement; inhibition, % at 10 µM; 320,000 tested, 0.06% active; AID 504406; in the data active = inhibition above about 10%, passing the limit was not always enough
Mtb FBA confirm – Mtb FBA inhibition, confirmed | 5,600 tested, 78% active | AID 651616 | inhibition, % at 1 µM | purified M. tuberculosis FBA, fluorescence read-out | shares compounds with Mtb FBA inh;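 also: 0% = vehicle wells and 100% = reference inhibitor wells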
GDH-TPI counter-2 – inhibits GDH-TPI coupling enzymes, flagging Mtb FBA hits. 5,600 tested, 81% active. shares compounds with Mtb FBA inh. GDH-TPI coupled enzyme counterscreen, fluorescence. inhibition, % at 1 µM; in the data active = inhibition above about 10%
GDH-TPI dose – inhibits GDH-TPI coupling enzymes in dose response. shares compounds with Mtb FBA inh. GDH-TPI coupled enzyme assay, fluorescence, artifact counterscreen. IC50, µM. 170 tested, 79% active. AID 652145; call rule not given here
Starred values were filed as active, the others as inactive; x = no result given; + = active, no number. Only some compounds are listed: those with a hit (about 4% of all), similar ones and a draw of the others. Rule as the data show it, unless noted: active = inhibition above about 27%; inactive = the rest.

SMILES	Rv3671c inh	Mtb bLac sens	Mtb FBA inh	RecA splice inh	GDH-TPI counter-1	Mtb UGM inh	Mtb FBA confirm	GDH-TPI counter-2	others
CCN(CC(=O)Nc1c(F)cccc1F)C(=O)c1cc(-c2cccs2)nn1-c1ccccc1	2.6	-4.2	2.2	0.9	1.1	0.4	x	x
O=c1[nH]c(SCc2ccccc2F)nc2ccccc12	-0.1	-9.8	0.8	-0.9	1.6	1.1	x	x
Oc1c(Cl)cc(Cl)cc1/C=N/NC(=S)NC1CC2C=CC1C2 (configuration not stated)	15.1	72.8	35.1*	-13.0	15.9	0.0	58.6*	57.0*
COC(=O)Cc1c(C)c2ccc(OCC(C)=O)c(C)c2oc1=O	-0.1	-14.0	78.7*	6.8	12.7	0.0	-1.8	-4.3
COc1ccc2c(c1)nc(NCCO)n2C	0.7	48.0	37.4*	-3.2	-6.4	1.8	187.3*	169.9*
CCN1C(=O)[C@H]2[C@@H](c3ccc(-c4ccc(OC)cc4)c(OC)c3)N[C@@](C)(C(=O)OC)[C@H]2C1=O	8.7	-4.4	35.2*	-0.9	1.4	-3.1	39.3*	43.2*
CCOC(=O)c1c(-c2ccccc2)[nH]c2ccc(O)cc12	3.3	3.0	39.6*	2.7	19.0	2.2	54.8*	49.0*
COc1ccc(S(=O)(=O)N2CCCCCC2)cc1C(=O)Nc1cc(C)ccn1	-11.9	9.7	2.8	x	4.5	-1.9	x	x
CC1CCCN(C(=O)CN(C)S(=O)(=O)c2ccc3c(c2)c(=O)n(C)c(=O)n3C)C1 (configuration not stated)	-5.5	-1.0	2.7	-0.5	0.8	-0.3	x	x
CCOC(=O)Cc1c(C)c2ccc(N(CC)CC)cc2oc1=O	-7.7	-1.7	93.0*	x	9.2	1.8	57.9*	51.0*
O=S(=O)([N-]c1nc2ccccc2nc1-n1cc[n+](Cc2ccccc2)c1)c1ccc(Br)cc1	-8.2	-1.5	27.0*	-10.6	11.1	2.4	+	178.6*
CCCOC(=O)C1C2CCC(O2)C1C(=O)O (configuration not stated)	x	x	5.0	x	5.3	x	x	x
Cc1ccc2oc(=O)c3cc(C(=O)NCCCN4CCN(C)CC4)sc3c2c1	-0.1	0.6	13.8	-2.0	21.6	-0.9	x	x
COC(=O)c1ccc(C2C(C#N)=C(C)NC3=C2C(=O)CC(C)(C)C3)cc1 (configuration not stated)	6.0	-4.5	75.0*	-12.3	12.8	1.5	81.9*	51.5*
COc1ccc2c(C)cc(=O)oc2c1C	7.7	2.3	54.3*	3.4	1.7	-1.8	+	195.7*
COc1ccc(/C=C2\CCn3c2nc2cc(C(=O)O)ccc2c3=O)cc1OC	-5.5	-2.2	4.2	-13.5	14.0	2.5	x	x
O=C1c2ccccc2NC(c2ccccc2)N1Cc1ccco1 (configuration not stated)	1.3	2.9	51.0*	-1.1	-9.4	1.3	3.2	0.8
O=C1OC(C(Cl)(Cl)Cl)Nc2ccccc21 (configuration not stated)	x	x	40.3*	x	x	x	+	+
O=C(Oc1cccc(C(=S)N2CCOCC2)c1)c1ccc([N+](=O)[O-])cc1[N+](=O)[O-]	2.2	57.7	0.7	4.8	5.2	-2.6	x	x
O=C(O)c1sc2cc(C(F)(F)F)cnc2c1-c1cccs1	11.6	12.1	30.4*	-7.0	8.8	0.5	+	+
COc1ccccc1-c1nc(C#N)c(N2CC(C)CC(C)C2)o1 (configuration not stated)	0.9	4.0	22.8	1.5	3.5	-0.2	x	x
Nc1c(NC(=O)CC[n+]2ccccc2)cccc1[N+](=O)[O-]	-2.8	3.3	-6.2	6.8	3.3	0.0	x	x
Cc1nc2c(c(C)nn2-c2ccccc2)c(C)c1CCC(=O)Nc1ccc(CN2CCCC2)cc1	-3.2	77.0	30.5*	3.1	8.1	0.3	65.8*	48.9*
Clc1ccc(-c2nnc(N3CCOCC3)o2)cc1	-0.6	-5.4	40.3*	-1.2	-4.8	-0.4	91.9*	56.0*
COc1ccc2c(c1)CCC1(C)CC(=O)C=C21 (configuration not stated)	x	x	39.1*	x	36.9*	x	45.6*	44.8*
SMILES	Rv3671c inh	Mtb bLac sens	Mtb FBA inh	RecA splice inh	GDH-TPI counter-1	Mtb UGM inh	Mtb FBA confirm	GDH-TPI counter-2	others
COc1ccc2c(c1)C1OCCC1C(c1ccco1)N2 (configuration not stated)	0.4	-6.8	93.0*	-2.3	44.4*	2.5	96.3*	67.4*
CC(C)(C)c1ccc(OCc2ccc(C(=O)N/N=C/c3ccc(O)c(O)c3)cc2)cc1	16.2	37.0	-0.8	-2.8	5.0	0.0	x	x
O=C(Nc1ccc(-c2nc3cccnc3s2)cc1)c1ccco1	-39.7	7.2	28.8*	-1.9	27.9	-0.7	10.5	-2.2	GDH-TPI dose=3.15*
O=C(CNC(=O)c1cccs1)OCC(=O)c1ccc(Br)cc1	-7.7	-6.9	7.0	-1.0	13.6	0.3	x	x
COc1ccccc1-c1n[nH]c(=S)n1Cc1ccccc1	-2.6	-1.0	1.6	-0.2	-4.5	-1.3	x	x
Clc1nc(Oc2ccccc2)nc(-c2cn(-c3ccccc3)c3ccccc23)n1	-0.3	-2.6	55.9*	5.5	14.0	0.3	44.9*	40.4*
CCOC(=O)C1CCCN(C(=O)c2cc(-c3ccco3)nc3ccccc23)C1 (configuration not stated)	-0.7	1.8	83.5*	x	5.3	x	+	157.3*
Cc1cnc(C(=O)Nc2ccc(N3CCN(C(=O)OC(C)(C)C)CC3)cc2)cn1	6.5	-3.3	-0.1	-2.0	-4.4	-1.0	x	x
COc1ccc(NC(=O)C(Sc2ccccc2)c2ccccc2)c(OC)c1 (configuration not stated)	-7.5	2.3	72.4*	7.8	0.0	-0.6	44.6*	33.4*
O=S(=O)(Nc1cccc(-c2cn3cccnc3n2)c1)c1ccc(F)cc1	4.2	-4.1	37.9*	2.2	26.9	-1.4	83.4*	80.6*
CC(=O)c1cccc(NC(=O)c2cc(-c3cccs3)on2)c1	-8.3	-2.3	3.3	3.4	14.3	3.6	x	x
C=CCn1nnnc1-c1cc(Cl)cc(Cl)c1	10.4	0.1	-4.7	0.4	14.2	-0.6	x	x
N#Cc1nc(-c2ccc(Cl)cc2)oc1NCc1cccc2c1OCO2	-4.8	0.3	27.3*	-0.1	-3.5	-1.7	109.8*	89.0*
